# Reference: ChEMBL document CHEMBL3988442, “University of Dundee, Small-Polar-MMV Screening Library” (2021)
# The campaign covered roughly 48,000 compounds. About 13,000 (27%) showed an effect of 50% or more. The list shows a part of the results.
# Test system: Wolbachia pipientis
# Experiment: Anti-Wolbachia Cell-Based Screen
# Format: functional
# Parameters: scale not given: in the data most compounds retested in dose-response had high values
# Conditions: 5 µM
row,SMILES,Percent Effect
1,CN(CCc1ccccn1)C(=O)C1Cc2ccccc2CN1C (stereo not drawn),6.694%
2,Cc1ccc(C(=O)N2CCCC(N(C)C(=O)OC(C)(C)C)C2)o1 (stereo not drawn),9.731%
3,CN1CCCC(N(C)C(=O)c2ccc(NC(=O)c3cc[nH]n3)cc2)C1 (stereo not drawn),-7.369%
4,COc1ncccc1C(=O)N1CC(c2nc(-c3cccs3)no2)C1,5.63%
5,O=C(CNC1CCc2ncnn2C1)NCCc1cccs1 (stereo not drawn),2.681%
6,CNc1cccc(CC2COCCN(C(=O)c3cnn(C)c3)C2)n1 (stereo not drawn),151.8%
7,COCCN1CCC(CNC(=O)C2(c3ccc(Br)cc3)CCCC2)C1 (stereo not drawn),150.6%
8,CCCC(O)CN1CCC(=O)N(CC2CC2)Cc2cc3c(cc21)OCO3 (stereo not drawn),71.64%
9,CCS(=O)(=O)CC(=O)N1CCCC(c2noc(C(C)C)n2)C1 (stereo not drawn),-6.108%
10,CCOCC1CN(C(=O)C2=CCCC2)Cc2cnn(C)c21 (stereo not drawn),94.04%
11,CCN1CCN(C(=O)c2ccnc(N(C)C)c2)CC1,-10.63%
12,CCCNC(=O)c1ncn2c1CN(CC(C)C)S(=O)(=O)c1ccccc1-2,51.12%
13,CN1CCCC(Cc2cncc(C(=O)NCC3CC3)c2)C1 (stereo not drawn),-7.268%
14,CN1CCOC(c2cncc(CCC(N)=O)n2)C1 (stereo not drawn),120.9%
15,CC(=O)N1CCC(c2ccnc(Nc3cc(C(F)(F)F)ccn3)n2)C1 (stereo not drawn),158.6%
16,O=C(NCCS(=O)(=O)N1CCc2ccccc21)c1c(O)cc(F)cc1F,11.09%
17,O=C([C@H]1CCS(=O)(=O)[C@@H]2CN(Cc3ccc(F)cc3)C[C@H]12)N1CCCC1,-0.8548%
18,COc1ccc(C2CC(=O)Nc3c2cnn3C)cc1 (stereo not drawn),32.7%
19,CCN1CCN(S(=O)(=O)c2cc(Cl)c(Cl)cc2C)CC1,4.693%
20,CCOc1ccc(C#N)cc1NC(=O)N1CCC(N2CCCC2)C1 (stereo not drawn),-9.106%
21,CCc1noc(CNc2cc(F)ccc2OCC2CCCO2)n1 (stereo not drawn),-4.375%
22,CCn1ncc2c1C(COC)N(C(=O)c1ccc3c(c1)OCO3)CC2.O=C(O)C(F)(F)F (stereo not drawn),10.43%
23,O=C(NC[C@H]1OC[C@@H]2CN(Cc3ccco3)CC[C@@H]21)c1cscn1.O=C(O)C(F)(F)F,98.96%
24,CC(C)(C)C(C#N)NC(=O)c1ccc(Oc2cccnc2)cc1 (stereo not drawn),2.212%

row,SMILES,Percent Effect
1,CN(C)CC(O)Cn1cc(NCc2ccc(Br)cc2)cn1 (stereo not drawn),110.4%
2,O=C(O)C(F)(F)F.O=C1CC(c2ccccc2)C2(CCN(Cc3nccs3)CC2)N1 (stereo not drawn),100.6%
3,CCS(=O)(=O)N(C)C1CCN(Cn2ccc(-c3ccc(F)cc3)n2)CC1,1.424%
4,Cn1cc(C(=O)NC[C@@H]2OC[C@H]3CN(Cc4ccco4)CC[C@H]32)cn1.O=C(O)C(F)(F)F,1.243%
5,Cc1ccc(N2CCCC3(COCCN(c4ncccn4)C3)C2)nn1.O=C(O)C(F)(F)F (stereo not drawn),82.98%
6,Cc1nc(CNC(=O)NCC(O)c2ccc(F)c(F)c2)cs1 (stereo not drawn),9.084%
7,COCC(O)CN1CCC(NC(=O)c2cscc2C)CC1 (stereo not drawn),-6.433%
8,COCCN(CCOC)C(=O)c1ccn(-c2ccc3ccccn23)n1,3.271%
9,CCc1nsc(NC2CCCn3nc(CC)nc32)n1 (stereo not drawn),0.3299%
10,Cc1ccc2ncnc(N3CCOCC3c3c(C)nn(C)c3C)c2c1 (stereo not drawn),-2.563%
11,O=C(NC1CC1)N1CCOC2(CCCN(c3cccc(F)c3)C2)C1 (stereo not drawn),-2.504%
12,CCc1ccccc1CNC(=O)CNC(=O)C(C)(C)C,-5.244%
13,COC(=O)CNC(=O)C12CCC(=O)N1c1cc(Cl)ccc1S2 (stereo not drawn),-3.577%
14,CN(C)CCN(Cc1ccc(C(F)(F)F)cc1)C(=O)c1cc[nH]n1,-18.8%
15,CNC(=O)[C@@H](C1CCCCC1)N1CCC[C@H]1C(=O)NCCN1CCCC1.Cl.Cl,1.393%
16,Cn1ccnc1-c1noc(NCc2ccc(Br)cc2)n1,0.2508%
17,Cc1cc(CNC(=O)COc2ccccc2F)c(C)o1,7.15%
18,CN(C)c1cc(C(=O)N2CCN(S(C)(=O)=O)CC2)ccn1,-8.698%
19,COCCNC(=O)Cn1c(-c2ccco2)cc2cccnc21,97.97%
20,CCC(C)C(=O)NCc1cc(Br)c(OC)c(OC)c1 (stereo not drawn),-3.921%
21,O=C(O)C(F)(F)F.O=C([C@@H]1CC[C@@H]2[C@@H](CCN2Cc2cccs2)O1)N1CCCCO1,-2.602%
22,CCc1nc(NC(=O)N(C)Cc2ccoc2)nn1C,2.955%
23,Cc1ccc(O)c(C(=O)N2CCCC2CC(=O)c2cnn(C)c2)c1 (stereo not drawn),-14.12%
24,O=C(COc1ccc(C(F)(F)F)cc1)NS(=O)(=O)c1cccnc1,-2.745%
